Assay outcomes from PubChem.
B2AR ag – agonists of human beta-2 adrenergic receptor inducing internalization; P07550; Am2.2-beta2AR cells, FAP receptor internalization, flow cytometry; response, % (no concentration beside the values); hit rate 0.43% among 340,000; AID 504454;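 active = response above a set limit, near 3 SD of response in nonfluorescent compounds, cut at about 42% in these data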
TLR9-MyD88 block – blocks human TLR9 binding to MyD88 | Q9NR96+Q99836 | CHO BLA complementation TLR9-MyD88, CCF4 FRET ratio | inhibition, % at 4.98 µM | hit rate 0.21% among 340,000;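 active = inhibition above the mean over all tested compounds plus 3 SD, cut at about 21% in these data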;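 also: 0% = DMSO only wells and 100% = clavulanate BLA inhibitor control wells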
ABHD5 PLIN5 PPI – ABHD5-PLIN5 protein interaction inhibition | Q00G26+Q8WTS1 | Split G. princeps luciferase complementation, luminescence, 4 h | inhibition, % at 4 µM | hit rate 0.78% among 360,000 | AID 602281;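 active = inhibition above the mean inhibition across every tested compound plus 3 SD, cut at about 22% in these data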;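 also: 0% = DMSO only wells and the 100% control is not disclosed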
Exocytosis inh – lytic granule exocytosis inhibition; TALL-104 LAMP-1 surface exposure, flow cytometry; cells stimulated with thapsigargin and PMA; inhibition, % at 10 µM; hit rate 0.66% among 360,000; AID 651702;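 active = inhibition above about 55%, limit read from the data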
NOD2 RIPK2 PPI – blocks binding of human NOD2 to RIPK2 | O43353 | CHO BLA complementation NOD2-RIPK2, CCF4 ratio | AID 624267 | hit rate 0.38% among 360,000 | inhibition, % at 4.98 µM; in the data active = inhibition above about 21%;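 also: 0% = vehicle only and 100% = reference blocker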
TLR4 MyD88 comp – inhibitors of human TLR4-MyD88 binding. O00206+Q99836. HeLa CL3-4 TLR4/MyD88 BLA complementation, FRET ratio. inhibition, % at 8.4 µM. hit rate 0.18% among 200,000. AID 861; in the data active = inhibition above about 25%;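 also: 0% = vehicle and 100% = reference inhibitor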
Target sequence (O00206 whole entry, looked up): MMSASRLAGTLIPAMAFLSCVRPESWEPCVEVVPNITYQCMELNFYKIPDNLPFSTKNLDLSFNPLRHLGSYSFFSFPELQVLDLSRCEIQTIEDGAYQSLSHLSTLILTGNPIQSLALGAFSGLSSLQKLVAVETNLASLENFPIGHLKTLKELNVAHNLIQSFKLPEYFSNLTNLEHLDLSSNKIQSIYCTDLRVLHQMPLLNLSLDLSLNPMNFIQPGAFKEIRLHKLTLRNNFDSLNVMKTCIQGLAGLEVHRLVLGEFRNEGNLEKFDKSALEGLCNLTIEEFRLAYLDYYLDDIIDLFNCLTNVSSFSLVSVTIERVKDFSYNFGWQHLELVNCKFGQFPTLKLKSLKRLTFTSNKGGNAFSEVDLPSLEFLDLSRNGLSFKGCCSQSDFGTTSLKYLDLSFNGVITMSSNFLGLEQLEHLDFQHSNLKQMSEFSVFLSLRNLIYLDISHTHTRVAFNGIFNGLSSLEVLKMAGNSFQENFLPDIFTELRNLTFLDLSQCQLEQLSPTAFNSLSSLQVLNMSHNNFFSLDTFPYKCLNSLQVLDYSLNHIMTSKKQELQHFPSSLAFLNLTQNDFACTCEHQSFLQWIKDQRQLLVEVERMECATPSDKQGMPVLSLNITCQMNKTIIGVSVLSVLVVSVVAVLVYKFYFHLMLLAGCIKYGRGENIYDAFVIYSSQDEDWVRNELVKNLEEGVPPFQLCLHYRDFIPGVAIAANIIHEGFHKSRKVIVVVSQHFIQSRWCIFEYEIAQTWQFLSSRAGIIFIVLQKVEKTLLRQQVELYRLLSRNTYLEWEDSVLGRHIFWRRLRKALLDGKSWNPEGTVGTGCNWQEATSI
Target sequence (Q99836 whole entry, looked up): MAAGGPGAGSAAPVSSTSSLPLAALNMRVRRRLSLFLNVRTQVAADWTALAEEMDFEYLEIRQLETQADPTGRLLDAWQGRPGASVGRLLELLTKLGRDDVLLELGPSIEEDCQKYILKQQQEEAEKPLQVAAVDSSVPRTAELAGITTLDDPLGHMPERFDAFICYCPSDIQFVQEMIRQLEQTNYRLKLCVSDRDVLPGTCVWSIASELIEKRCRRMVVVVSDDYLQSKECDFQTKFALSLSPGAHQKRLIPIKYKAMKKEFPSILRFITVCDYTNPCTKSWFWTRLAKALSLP
Granule exo CP1 – blocks lytic granule exocytosis. TALL-104 cells, LAMP-1 externalization, flow cytometry; stimulated with PMA plus thapsigargin. hit rate 11% among 1,500. inhibition, % at 10 µM. shares compounds with Exocytosis inh; in the data active = inhibition above about 60%;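 also: 0% = stimulated vehicle wells and 100% = unstimulated wells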
Active calls of the source: *; · = no result shown. A selection: hits, their analogues and other compounds. The true share with any hit is near 2%.

SMILES	B2AR ag	TLR9-MyD88 block	ABHD5 PLIN5 PPI	Exocytosis inh	NOD2 RIPK2 PPI	TLR4 MyD88 comp	Granule exo CP1
C#CCN(C[C@@H]1[C@@H](OC(=O)NCc2ccco2)[C@@H](OC(=O)NCc2ccco2)Cn2c(=O)n(CCCCCC)c(=O)n21)S(=O)(=O)c1ccc(C)cc1	·	-1	0	-11	2	·	·
CCOC(=O)C1(CCOc2ccccc2)CCN(Cc2ccccc2O)CC1	-1	6	7	56*	2	·	-13
Cc1cc2c(cc1C)-c1nnnn1C(N1CCCCC1)C(=O)N2 (configuration not stated)	·	·	2	2	3	·	·
CC(C)(C)NC(=O)C(c1cc2ccccc2o1)n1c(=O)c(-c2ccccc2)nc2ccccc21 (configuration not stated)	·	·	8	-6	-5	·	·
CCOC(=O)N1CCN(CC(O)COc2c(C)cc(C)cc2C)CC1 (configuration not stated)	22	6	-5	62*	-5	·	-15
Cn1cnnc1SCc1ccc(C(=O)NN)cc1	-2	6	5	-4	2	5	·
COc1ccc(N(CC(=O)NC(C)c2ccccc2)S(=O)(=O)c2c(C)noc2C)cc1 (configuration not stated)	-5	-12	-13	-3	-15	·	·
CCCCCc1c(-c2cccc(OC)c2)ncn1CCc1ccccc1OC	·	·	-4	76*	-8	·	47
COc1cccc(NC(=O)Nc2nc(-c3ccc(OC)c(OC)c3)cs2)c1	33	6	-7	78*	7	·	87*
O=C(Nc1nc2ccccc2n1CCN1CCOCC1)c1ccc(COc2ccccc2Br)o1	-1	5	1	70*	-8	-10	80*
Cc1ccc2c(CN(C)Cc3ccc(Cl)cc3Cl)cc(=O)oc2c1	-1	-13	-2	67*	6	·	-9
COc1cc(C)cc(OC)c1OCC(=O)Nc1cc(C)on1	1	-9	-8	69*	-4	·	-4
O=C(CSCC(=O)c1ccc([N+](=O)[O-])cc1)c1ccc([N+](=O)[O-])cc1	·	·	-9	-5	9	·	·
O=S1(=O)N[C@H](Cc2ccccc2)COc2cccc(N3CCN(Cc4ccccc4F)CC3)c21	·	·	3	9	-12	·	·
CCN(CC)C(=O)c1ccc(Cc2cn(C)c3ccccc23)nc1	·	·	-6	-1	-11	·	·
COc1ccc(CNC(=O)c2ccc(Cn3nc(C)cc3C)o2)cc1	-4	-6	7	-3	-3	·	·
CCCCCCNCC(=O)N1CCC(Cc2ccccc2)CC1	-11	-1	7	70*	-6	·	-13
CCOC(=O)c1ccc(NC(=O)COc2ccc(CNC3CCCCC3)cc2OC)cc1	-2	2	8	60*	-3	2	-12
CCC(C(=O)NC1CCCC1)n1c(-c2ccnc3ccccc23)nc2ccccc21 (configuration not stated)	·	·	2	-2	-16	·	·
Cc1ccc(C)c(N2CCN(C(=O)c3ccc(CS(=O)Cc4cccc(Cl)c4)o3)CC2)c1 (configuration not stated)	6	4	4	58*	6	·	-5
Cc1cccc(C)c1NC(=O)C1(C)CSCC(=O)N1CCc1ccccc1 (configuration not stated)	·	·	0	4	0	·	·
CN(C(=O)c1ccccc1)C(=O)c1ccccc1	·	3	1	-4	-22	·	·
CCN(CC(=O)NCc1ccc(Cl)cc1)C(=O)CCOc1ccccc1C	-2	-3	7	80*	13	·	-13
CC(=O)c1ccc(-c2cc([C@H]3[C@H]4C=CC[C@@H](C)[C@@H]4C(=O)N3Cc3ccccc3)ccc2F)cc1	3	-8	17	58*	-2	·	-14
N#Cc1c(N)n(-c2ccc(N)cc2)c2nc3ccccc3nc12	-5	7	4	4	-12	·	·
CCCCn1c(=O)[nH]c(=O)c2c1nc(-c1ccc(-c3ccccc3Br)o1)n2CCOC	-2	8	11	56*	-1	1	59
O=C(Nc1ccc(Cc2ccncc2)cc1)c1cccc([N+](=O)[O-])c1	-3	-9	0	12	-2	-4	·
